In PubChem BioAssay (NCI):
The panel holds about 79,000 compounds, 15% with a hit somewhere; the sample as a whole holds those more often. A number with no mark means an inactive call. Activity calls are given as the source filed them. No stated cut-off is given here; in the data, active means growth inhibition above about 70%; inactive means the rest.

Columns and labels:
[1] = NCI Yeast Anticancer Drug Screen. Data for the rad50 strain (AID 155);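 further: 0% = growth of vehicle-only cultures of the same strain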; settings: S. cerevisiae rad50 strain growth inhibition, active compounds read high
Method in brief: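 Readout: growth inhibition relative to vehicle-treated cultures. Compound exposure was carried out in a genetically defined yeast strain deficient in DNA damage repair.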

[2] = NCI Yeast Anticancer Drug Screen. Data for the mec2-1 strain (AID 157); settings: S. cerevisiae mec2-1 strain, active compounds read high
Method in brief: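 Yeast mec2-1 mutant treated with compound. Readout: growth inhibition vs vehicle controls.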

[3] = NCI Yeast Anticancer Drug Screen. Data for the sgs1 mgt1 strain (AID 161);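 further: 0% = growth of cultures given vehicle only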; settings: S. cerevisiae sgs1 mgt1 strain, active compounds read high
Method in brief: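 Genetically altered yeast, compound exposure, growth inhibition relative to vehicle.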

[4] = NCI Yeast Anticancer Drug Screen. Data for the cln2 rad14 strain (AID 165);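 further: 0% = growth equal to vehicle treated cultures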; settings: S. cerevisiae cln2 rad14 strain, active compounds read high
Method in brief: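 cln2 rad14 yeast strain; compound exposure; growth inhibition read vs vehicle controls.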

[5] = NCI Yeast Anticancer Drug Screen. Data for the bub3 strain (AID 167); settings: S. cerevisiae bub3 mutant strain, active compounds read high
Method in brief: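 Readout: yeast growth inhibition, expressed relative to vehicle-only wells. The test organism is a mutant strain from a panel with lesions in DNA repair or checkpoint genes.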

[6] = NCI Yeast Anticancer Drug Screen. Data for the mlh1 rad18 strain (AID 175); settings: S. cerevisiae mlh1 rad18 strain growth inhibition, active compounds read high
Method in brief: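 Yeast w/ defined DNA-repair lesions; compound exposure; growth vs vehicle controls → % inhibition.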

[7] = at 5.0 µM (retest, dose inferred, filed as 0.5)
[8] = at 50.0 µM (retest, dose inferred, filed as 5.0)

Compound | growth inhibition [1, 7] | growth inhibition [1, 8] | growth inhibition ([1]; at 50.0 µM) | growth inhibition [2, 7] | growth inhibition [2, 8] | growth inhibition ([2]; at 50.0 µM) | growth inhibition [3, 7] | growth inhibition [3, 8] | growth inhibition ([3]; at 50.0 µM) | growth inhibition [4, 7] | growth inhibition [4, 8] | growth inhibition ([4]; at 50.0 µM) | growth inhibition [5, 7] | growth inhibition [5, 8] | growth inhibition ([5]; at 50.0 µM) | growth inhibition [6, 7] | growth inhibition [6, 8] | growth inhibition ([6]; at 50.0 µM)
COc1cccc(C2N(Cc3ccc(N(CCCl)CCCl)cc3C)CCCN2Cc2ccc(N(CCCl)CCCl)cc2C)c1O | 7% | 94% (active) | 27.6% | -2% | 96% (active) | 10.2% | -2% | 97% (active) | 64.5% | -5% | 82% (active) | -12.6% | -6% | 89% (active) | 0.75% | 8% | 93% (active) | 40.1%
CC(=O)[O-].CC(=O)[O-].O=C(N/N=C/c1cc(Cl)cc(Cl)c1[OH2+])c1ccncc1.[Co+2] | 6% | 23% | 51.6% | 17% | 41% | 61.9% | 7% | 33% | 58.2% | 5% | 13% | 26.4% | 2% | 9% | 48% | 4% | 39% | 73.5% (active)
O=[N+]([O-])/C=C\c1ccc2c(c1)OCO2 | 99% (active) | 100% (active) | 99.3% (active) | 100% (active) | 100% (active) | 99.5% (active) | 99% (active) | 99% (active) | 99.5% (active) | 100% (active) | 99% (active) | 98.8% (active) | 100% (active) | 94% (active) | 99% (active) | 100% (active) | 100% (active) | 99.5% (active)
Cc1ccc(NC(=O)CBr)cc1 | 92% (active) | 99% (active) | 99.1% (active) | 97% (active) | 100% (active) | 99.2% (active) | 97% (active) | 97% (active) | 99.2% (active) | 97% (active) | 99% (active) | 98.8% (active) | 95% (active) | 99% (active) | 99% (active) | 94% (active) | 98% (active) | 99% (active)
CCCC[As](CCCC)SC1CCC2(C)C(=CCC3C4CCC(=O)C4(C)CCC32)C1 (stereo not given) | 16% | 92% (active) | 95.7% (active) | 6% | 87% (active) | 83.6% (active) | 21% | 76% (active) | 97% (active) | 5% | 64% | 82.3% (active) | 3% | 87% (active) | 84% (active) | 13% | 88% (active) | 98.8% (active)
